Screens as filed in PubChem.
DT40 TDP1 CPT: qHTS for Inhibitors of human tyrosyl-DNA phosphodiesterase 1 (TDP1): qHTS in cells in presence of CPT; chicken DT40 Tdp1-/-;hTDP1 cells + 20 nM CPT, ATP luminescence, 48 h; actives 12% (n = 420,000); Potency, µM (top dose mostly 46.2 µM), for the others: at the highest dose activity change, negative = growth inhibition, actives largely listed as inhibitors; further: potency means the concentration at half of the fitted maximal effect; on the % scale 0 is the no-effect control and ±100 the full control effect; nearly all actives have a fitted effect of over 55% in size
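Cell growth measured by CellTiter-Glo luminescence after a minimum 48 h, 37 C compound exposure with 20 nM CPT in Tdp1-knockout DT40 cells stably expressing hTDP1, seeded 400/well; qHTS titration format.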
HepG2 tox: qHTS for Inhibitors of TGF-b: Cytotox Counterscreen; HepG2 CAGA-GFP viability, ATP luminescence, 18 h; Potency, µM (series often up to 46.1 µM), for the others: top-dose activity change, negative = cytotoxicity, most hits filed as cytotoxic; actives 0.76% (n = 410,000); AID 588856, 2011; further: potency means the concentration at half of the fitted maximal effect
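HepG2 CAGA-GFP cells (1000/well, DMEM with 1% FBS) received compound, then TGF-beta at 500 pg/mL final, and were incubated 18 hours at 37 degrees C. Viability was read by CellTiter-Glo luminescence. Media-only wells were set as complete cell-killing and DMSO as no toxicity.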
TGFb inhibitor: qHTS for Inhibitors of TGF-b. HepG2 CAGA-GFP TGF-b/SMAD3 reporter, GFP fluorescence, 18 h; TGF-beta stimulated, 500 pg/mL final. Potency, µM (doses to about 46.1 µM), for the others: at the highest dose activity, negative = inhibition, actives largely listed as inhibitors. actives 1.2% (n = 410,000); further: potency means the concentration at half of the fitted maximal effect; on the % scale 0 is the no-effect control and ±100 the full control effect; nearly all actives have a fitted effect of over 65% in size
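Inhibition of TGF-beta-driven CAGA-GFP reporter expression in HEPG2 cells is measured by cellular GFP fluorescence after 18 h stimulation with 500 pg/mL recombinant TGF-beta in 1% FBS medium at 37 degrees C.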
IL-1B inflam inh: qHTS for Inhibitors of Inflammasome Signaling: IL-1-beta AlphaLISA Primary Screen | THP-1 LPS/ATP IL-1B secretion, AlphaLISA, 16 h; stronger effect = lower value | activity change, % at 57.5 µM | actives 4.7% (n = 360,000) | AID 743279, 2014; in the data active means activity change below about -50%; inconclusive means mostly about -30% to -49%; further: on the % scale 0 is the no-effect control and ±100 the full control effect
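Secreted IL-1B measured by AlphaLISA bead assay after 16 h compound exposure of THP-1 cells; compounds (final up to 57.5 uM) added 1 h before LPS (250 ng/mL) and ATP (1.25 mM) stimulation; lower signal means less secretion.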
TDP1 block: qHTS Assay for Inhibitors of Tyrosyl-DNA Phosphodiesterase (TDP1). Tyrosyl-DNA phosphodiesterase 1 (Homo sapiens), Q9NUW8. recombinant TDP1, AlphaScreen DNA substrate cleavage. Potency, µM (doses to about 130 µM), inactives show top-dose activity change, negative = inhibition, most hits filed as inhibitors. actives 0.28% (n = 350,000); further: potency means the concentration at half of the fitted maximal effect; on the % scale 0 is the no-effect control and ±100 the full control effect; nearly all actives have a fitted effect of over 40% in size
Target sequence (Q9NUW8 whole entry, looked up): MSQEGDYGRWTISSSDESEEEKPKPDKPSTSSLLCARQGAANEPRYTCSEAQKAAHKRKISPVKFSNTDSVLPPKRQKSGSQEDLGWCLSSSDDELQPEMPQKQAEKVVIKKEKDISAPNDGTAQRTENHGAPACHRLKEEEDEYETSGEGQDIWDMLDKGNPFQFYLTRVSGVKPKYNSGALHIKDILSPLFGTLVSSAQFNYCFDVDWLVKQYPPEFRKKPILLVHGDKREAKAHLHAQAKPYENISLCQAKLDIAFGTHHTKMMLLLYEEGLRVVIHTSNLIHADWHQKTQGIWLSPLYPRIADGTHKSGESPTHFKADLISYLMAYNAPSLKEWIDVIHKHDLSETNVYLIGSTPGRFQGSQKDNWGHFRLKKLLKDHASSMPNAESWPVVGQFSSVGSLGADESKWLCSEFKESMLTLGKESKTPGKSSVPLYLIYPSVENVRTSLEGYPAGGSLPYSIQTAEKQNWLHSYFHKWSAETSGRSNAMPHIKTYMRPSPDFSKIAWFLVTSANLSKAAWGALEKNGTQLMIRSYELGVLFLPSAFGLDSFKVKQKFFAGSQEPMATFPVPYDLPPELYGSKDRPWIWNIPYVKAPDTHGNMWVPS
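Signal: AlphaScreen proximity between streptavidin donor and anti-FITC acceptor beads on intact substrate. Reaction: Tdp1 1 nM, substrate 15 nM final, 5 min RT after 15 min compound preincubation.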
TDP1 cell noCPT: qHTS for Inhibitors of human tyrosyl-DNA phosphodiesterase 1 (TDP1): qHTS in cells in absence of CPT; actives 15% (n = 420,000); Potency, µM (highest dose often 46.2 µM), inactives show at the highest dose activity change, negative = growth inhibition, most hits filed as inhibitors; DT40 Tdp1-/- hTDP1 cells, no CPT, ATP luminescence, 48 h; AID 686978, 2013; further: potency means the concentration at half of the fitted maximal effect; on the % scale 0 is the no-effect control and ±100 the full control effect; nearly all actives have a fitted effect of over 55% in size
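No-CPT arm: Tdp1-/-;hTDP1 DT40 cells (400/well) plus compounds, incubated ≥48 hr at 37 °C. Readout CellTiter-Glo luminescence.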
Active calls of the source: *; ? = inconclusive; · = no result given; [ ] = dose if it differs, or a comment. A selection: hits, their analogues and other compounds. The true share with any hit is near 18%. Unless noted, the call rests on the fitted dose curve; in most records, active means well fitted curve in the direction sought with a large enough effect; inconclusive means small, poorly fitted or top-dose-only effect, or another doubt; inactive means no such curve, though single readings can be large; an effect the other way counts as inactive or inconclusive.

SMILES	DT40 TDP1 CPT	HepG2 tox	TGFb inhibitor	IL-1B inflam inh	TDP1 block	TDP1 cell noCPT
COc1ccc(-c2cc(C(=O)NC(C)c3ccccn3)c3ccccc3n2)cc1OC (centres undefined)	23µM*	-11%	-4%	-15	-1%	21µM*
O=C(CCOc1ccccc1)Nc1ccc(Cl)c(S(=O)(=O)N2CCOCC2)c1	?	4%	-24%	-72*	-2%	?
COc1cccc(-c2cccc(-c3nc(C(=O)NCc4ccc5c(c4)OCO5)cc4c3[C@H](CCO)N(S(=O)C(C)(C)C)C4)c2)c1 (some centres undefined)	?	-60%	16µM*	-23	·	?
C/C(CC(=O)Nc1ccc(Cl)c(C(F)(F)F)c1)=N\NC(=O)c1cnccn1	?	-14%	7%	-72*	2%	-27%
Cc1[nH]c2ccc(C(=O)Nc3ccc(F)cc3)cc2c1C	?	5%	0%	·	5%	?
COc1ccc(C(=O)/C=C/c2ccccc2OC)c(OC(=O)c2ccc([N+](=O)[O-])cc2)c1	?	-99%	0%	-97*	·	?
O=C(CN1C(=O)NC2(CCOc3ccccc32)C1=O)N1CCCCC1 (centres undefined)	-13%	-10%	-27%	13	0%	-1%
COc1cccc(CCN2C(=O)C(=O)N([C@@H](CNCc3ccccc3)Cc3ccccc3F)C[C@@H]2C(C)(C)C)c1	?	-14%	?	?	·	-76%
Cc1cc(C)c2oc(C(=O)Nc3c(C(=O)c4ccc(F)cc4)oc4ccccc34)cc(=O)c2c1	-9%	1%	9%	·	6%	?
Brc1ccc(N=C(c2ccccc2)c2ccncc2)cc1	-15%	3%	-29%	-1	3%	?
CN1CCN(CCCNC(=O)c2cc3c(=O)n(C)c4ccccc4c3s2)CC1	8.2µM*	-39%	3%	-81*	0%	12µM*
COc1cccc2sc(N3CCN(C(=O)CS(=O)(=O)c4ccc(Cl)cc4)CC3)nc12	16µM*	-27%	?	·	5%	18µM*
CSCC[C@H](NC(=O)c1ccc(OCC2CCCO2)cc1)c1nc2ccccc2[nH]1 (some centres undefined)	-12%	-13%	-7%	-17	3%	-19%
CCN(Cc1ccccc1)C(=O)c1nn(-c2ccc(OC)cc2)c(=O)c2c1c1ccccc1n2C	12µM*	-10%	-6%	0	-11%	23µM*
O=C(COC(=O)c1ccc2ncsc2c1)Nc1ccccc1Cl	4%	3%	4%	9	1%	-3%
Cn1cc([N+](=O)[O-])c(C(=O)NCc2ccccc2)n1	-6%	33%	36%	-19	0%	-5%
Cc1ccc(CNC(=O)c2c[nH]c3ccc(S(=O)(=O)Nc4ccc(C(C)C)cc4)cc3c2=O)cc1	?	11µM*	?	·	·	?
COc1ccc(CCNC(=O)Cn2c(=O)cc(C(F)(F)F)c3c(C)nn(C)c32)cc1OC	?	-33%	-4%	·	-1%	?
CC(=O)c1cccc(Nc2nc(-c3cccc(C)c3)nc3ccccc23)c1	21µM*	-59%	?	·	·	5.8µM*
COC(=O)c1cc(OC)c(OC)cc1NC(=O)c1ccc2c(c1)CCN2S(=O)(=O)c1ccccc1	0%	4%	?	·	-2%	2%
C=C1C=C(C)n2ncc(C(=O)Nc3cccc4cnccc34)c2N1	16µM*	-3%	19%	·	·	11µM*
COc1cc2c(cc1OC)C(SC)=NC1(CCCC1)C2	16µM*	-74%	?	?	5%	15µM*
CCOC(=O)N1CCN(C(=O)c2ccc(-c3ccccc3OC)nc2N2CCC(N3CCCC(CO)C3)CC2)CC1 (centres undefined)	18%[9.04 µM]	·	·	·	·	-18%
O=C(CCS(=O)(=O)c1nc(-c2cccs2)cc(C(F)(F)F)n1)Nc1ccc(Br)cc1	5.2µM*	10µM*	5.6µM*	·	6%	3.7µM*
CCOc1ccc(CCNc2ccc3nnc(-c4ccccc4)n3n2)cc1OCC	16µM*	-12%	-6%	31	3%	?
SMILES	DT40 TDP1 CPT	HepG2 tox	TGFb inhibitor	IL-1B inflam inh	TDP1 block	TDP1 cell noCPT
O=C(OCC(=O)N1CCc2ccccc21)c1ccc([N+](=O)[O-])o1	-10%	-27%	-16%	-1	0%	-25%
Cc1c(C(=O)N2CCN(CCc3ccccn3)CC2)oc2ccc(Cl)cc12	?	-14%	-9%	-12	4%	?
NC(c1csc(Nc2cnccn2)n1)c1ccccc1Cl (centres undefined)	?	-9%	6%	21	·	?
COc1ccc(C2(C)NC(=O)N(CC(=O)NC(C)c3ccc(CC(C)C)cc3)C2=O)cc1 (centres undefined)	?	-13%	?	-21	·	?
CCO/C(C)=N/Oc1cnc2ccccc2c1	-12%	-1%	-7%	38	·	-19%
CN(C)c1ccc(/C=C2\SC(=S)N(Nc3ncc(C(F)(F)F)cc3Cl)C2=O)cc1	8.2µM*	-2%	154%	-5	3%	8.2µM*
COc1ccc(S(=O)(=O)N2CCN(C(=O)c3cccs3)CC2)cc1	-13%	-7%	-1%	-12	6%	-17%
C/C(=C\c1ccccc1)C(=O)N1CCN(Cc2ccc3c(c2)OCO3)CC1	-20%	-30%	?	-69*	5%	-14%
CCOc1ccc(S(=O)(=O)N2CCC(C(=O)Nc3ccccc3N3CCCC3)CC2)cc1	?	-25%	-22%	?	·	21µM*
